Test results as given in PubChem BioAssay AID588850 (Sanford-Burnham Center for Chemical Genomics, 2011).
Where “and” joins values, the source holds several entries; their conditions need not be identical. Identical values can stand only once. Among all 360,000 compounds or so, about 3,100 (0.86%) were called active. Many of the other results were omitted from the sample, so actives are more common in it than they were. Values without a mark were called inactive.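 Rule for the calls: active = at least 50% inhibition at 5 µM, scaled per plate between neutral and stimulator controls; inactive = the rest.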

Experiment: NF-kB reporter blockers in CF airway cells – cell-based, GFP fluorescence, uHTS, primary screen (AID 588850);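 note: PAF is a Pseudomonas aeruginosa culture filtrate used as stimulus; plate controls were PAF-stimulated DMSO wells for no effect and unstimulated DMSO wells for full effect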
Conditions: KKLEB NF-kB-GFP reporter, PAF-induced, GFP fluorescence overnight; at 5 µM; stronger effect = higher value
For `Cc1ccc(S(=O)(=O)CCC(=O)Nc2nnc(CC(C)C)s2)cc1`, the inhibition was 8.1%.
Work on `COc1ccc(C2=NO[C@@H]3C(=O)N(Cc4ccccc4)C(=O)[C@H]23)cc1OC` yielded an inhibition of 11%.
Work on `COC(=O)CNC(=O)C(CCSC)NC(C)=O` (stereo not drawn) yielded an inhibition of -2.1%.
`O=C(COc1ccc(S(=O)(=O)N2CCOCC2)cc1Cl)N1CCOCC1` gave an inhibition of 1.5%.
`CCCCCCCCCCCCCCCC(=O)OC/C=C(C)/C=C/C=C(C)/C=C/C1=C(C)CCCC1(C)C` showed an inhibition of -16.9%.
`Cc1ccc(Cn2c(C)c3cnn(CC(=O)NCCN4CCOCC4)c(=O)c3c2C)cc1` gave an inhibition of -0.6%.
Work on `Cc1nnc(NC(=O)Cn2c(=O)sc3ccccc32)s1` yielded an inhibition of -6.1%.
For `CC(=O)OCC(=O)C1(O)CCC2C3CC(C)C4=CC(=O)CCC4(C)C3C(O)CC21C` (stereo not drawn), the inhibition was 73% (active).
In the case of `O=C(CCl)Nc1ccc(Sc2ccc(NC(=O)CCl)cc2)cc1`, the inhibition was 93.7% (active).
With `COc1ccc(-c2ccc(CN3C(CC(C)C)C(=O)N(Cc4cn(CC5CCCCC5)nn4)CCS3(=O)=O)cc2)cc1` (stereo not drawn) the inhibition was 41.4%.
With `O=c1nc(N2CCOCC2)nc2n1CCO2` the inhibition was -13%.
Compound `COCCCN(C(=O)Cn1ncc2c(=O)oc3ccc(C)cc3c21)C(C)c1ccncc1` (stereo not drawn) has an inhibition of 1.3%.
Compound `CC(NC(=O)c1cc2cc(Cl)ccc2oc1=N)c1ccccc1` (stereo not drawn) has an inhibition of 23.8%.
For `CN(CC(=O)Nc1ccc(Cl)c(C(F)(F)F)c1)C(=O)CCC(=O)c1ccccc1`, the inhibition was -0.4%.
For `CCN1CCC(O)(/C=C/c2ccc(C)cc2)C(C(=O)/C=C/c2ccc(C)cc2)C1` (stereo not drawn), the inhibition was 79.8% (active).
Compound `CC(=O)N1CCC(C(=O)OCc2ccc(Cl)cc2)(c2ccccc2)CC1` has an inhibition of -6.8%.
For `COc1ccc(NC(=O)c2sc3nc(C)nc(N4CCN(c5ccccn5)CC4)c3c2C)c(OC)c1`, the inhibition was 53.3% (active).
`CCN1CCC2(CCN(Cc3cn[nH]c3-c3ccc(OC)c(F)c3)C2)C1` (stereo not drawn) gave an inhibition of 11%.
With `COc1ccc(NC(=O)C2Cc3c(-c4ccc5c(c4)OCO5)ccnc3O2)cn1` (stereo not drawn) the inhibition was 15.9%.
For `COc1ccc(NC(=O)c2sc(N3CCOCC3)nc2-c2ccccc2)c(OC)c1`, the inhibition was 9.3%.
`Cc1cc(NC(=O)CN2C(=O)NC(C)(CCc3ccccc3)C2=O)no1` (stereo not drawn) gave an inhibition of -2.5%.
For `C=CCN1C=C(C(=O)c2ccccc2)C(=O)CC1`, the inhibition was 3.5%.
Compound `COC1(C2=NCCN2)COc2ccccc2O1` (stereo not drawn) has an inhibition of 9.5%.
For `O=C(Nc1ccc(C(=O)N2CCOCC2)cc1)Nc1cccc(C(F)(F)F)c1`, the inhibition was 55.4% (active).
For `Cc1cc(C)nc(S/C=C/C(=O)c2ccccc2)n1`, the inhibition was 71.8% (active).
Compound `Cc1ccc(C(=O)OCC(=O)NCc2cc(C)c(O)c(C)c2)cc1S(=O)(=O)N1CCCCC1` has an inhibition of -0.3%.
Work on `Cc1cccc(C)c1NC(=O)C(Cl)C(=O)c1ccccc1` (stereo not drawn) yielded an inhibition of -23.4%.
`CCOC(=O)c1c(C)oc2cc(Sc3ccccc3)c(O)c(O)c12` gave an inhibition of 6.5%.
For `Cc1cccc(NC(=O)c2ccc([N+](=O)[O-])o2)c1`, the inhibition was 59.4% (active).
For `O=C(Nc1ccc(F)c([N+](=O)[O-])c1)C1CCCO1` (stereo not drawn), the inhibition was 4.8%.
With `COc1ccc(NC(=O)/C(Cl)=C(/Cl)S(=O)Cc2ccc(C)cc2)cn1` (stereo not drawn) the inhibition was 90% (active).
Compound `CN(C)/C=C/c1c(C#N)c(=O)ncn1Cc1ccccc1` has an inhibition of -10.4%.
Work on `Cc1nc(N2CCN(c3ccccn3)CC2)c2c(C)c(C(=O)Nc3ccc(F)c(Cl)c3)sc2n1` yielded an inhibition of 36.8%.
`Cc1ccccc1C(=O)Nc1cccc(-c2nnc(SCC(=O)O)n2C)c1` showed an inhibition of 0.8%.
For `CC1CN(c2cc(=O)n(-c3cccc(Br)c3)c(=O)[nH]2)CC(C)O1` (stereo not drawn), the inhibition was -24.9%.
In the case of `COc1ccc(-c2ccc(CN3C(C(C)C)C(=O)N(Cc4cn(CC5CCCCC5)nn4)CCS3(=O)=O)cc2)cn1` (stereo not drawn), the inhibition was -2.4%.
Compound `OCCNCCOc1ccc(Cl)c(Cl)c1` has an inhibition of -8.5%.
For `S=C(NN=Cc1ccccn1)Nc1ccccn1`, the inhibition was 73.7% (active).
In the case of `C[C@]12C=CC(=O)C=C1CC[C@@H]1[C@@H]2C(=O)C[C@@]2(C)[C@H]1CC[C@]2(O)C(=O)CO`, the inhibition was 21.5% and 6.7%.
`COc1cc(OC)c(C(=O)NNC(=O)c2ccccc2-n2cccc2)cc1OC` showed an inhibition of -9.9%.
Work on `O=C1c2ccccc2NC(c2ccccc2O)N1NS(=O)(=O)c1ccccc1` (stereo not drawn) yielded an inhibition of -6.3%.
With `COc1ccc(CCNc2ncnc3nc[nH]c23)cc1OC` the inhibition was 14.3%.
`COc1ccc(N2CCN(S(=O)(=O)CCNC(=O)C34CC5CC(CC(C5)C3)C4)CC2)cc1` gave an inhibition of -0.5%.
`CSc1ccccc1C(=O)Nc1cccc(C(C)=O)c1` gave an inhibition of -14.6%.
Compound `CCOC(=O)/C(=C\c1ccc([N+](=O)[O-])cc1)C(=O)c1cc(C(C)=O)c(Nc2ccccc2)s1` has an inhibition of 18.8%.
`S=c1[nH]c2ccccc2c2ccccc12` showed an inhibition of -8.9%.
Work on `Cc1cn([C@H]2C[C@H](O)[C@@H](CNC(=O)[C@H](N)Cc3cccnc3)O2)c(=O)[nH]c1=O` yielded an inhibition of -3.6%.
`CCCCc1nc2ccc(F)cc2cc1C` gave an inhibition of -14.3%.
With `COc1ccc(-c2cc(C3CCN(c4ncccc4[N+](=O)[O-])CC3)[nH]n2)cc1` the inhibition was 18.1%.
Compound `CC(=O)N(CN1C(=O)C2CC=CCC2C1=O)c1cccc(Cl)c1` (stereo not drawn) has an inhibition of -5.3%.
For `O=C(CSc1ccccc1)Nc1nnc(/C=C/c2ccccc2)s1`, the inhibition was 22.7%.
For `CCOc1ccc(C(=O)NC(=S)Nc2ccc(NC(=O)C(C)C)cc2)cc1[N+](=O)[O-]`, the inhibition was 0.2%.
`COc1cc(NC(=O)c2ccccc2NS(=O)(=O)c2ccc(Cl)s2)cc(OC)c1` gave an inhibition of 49.7%.
With `CCN1CCN(C(=O)N(Cc2ccc(Cl)cc2)S(=O)(=O)c2ccc(C)cc2)CC1` the inhibition was 3.2%.
In the case of `N#Cc1cccc(NC(=O)COC(=O)c2ccccc2C(=O)c2ccc(Cl)c([N+](=O)[O-])c2)c1`, the inhibition was 86.9% (active).
With `COc1ccccc1NS(=O)(=O)c1ccc(C(=O)N2CCN(c3ccccc3O)CC2)cc1` the inhibition was 6.4%.
For `COCOCCn1cc(CN2CCS(=O)(=O)N(Cc3ccc(-c4ccccc4)cc3)C(CC(C)C)C2=O)nn1` (stereo not drawn), the inhibition was 23.5%.
Work on `Cc1cccc(C)c1Cn1c(C)c(C(=O)NCc2cccc(Cl)c2)sc1=O` yielded an inhibition of 10.9%.
For `COC(=O)c1ccc(C(=O)Nc2cc(Cl)ccc2Cl)cc1NC(=O)c1ccccc1C`, the inhibition was 54% (active).
With `Nc1ncnc2c1ncn2[C@@H]1O[C@H](C(=O)N2CCSC2)[C@@H](O)[C@H]1O` the inhibition was 4.9%.
`CCOC(=O)C1=CC[C@@H](c2ccccc2)N(S(=O)(=O)c2ccc(C)cc2)[C@H]1c1ccc(CC)cc1` gave an inhibition of 11.8%.
With `CSCC[C@H](NC(=O)NC1CCCC1)C(=O)O` the inhibition was -10.3%.
In the case of `CCCCOc1ccc(C(=O)NCC(=O)OCC(=O)c2c(N)n(C)c(=O)n(C)c2=O)cc1`, the inhibition was 14.9%.
`Cc1cccc(CN2CCC(CNC(=O)Nc3ccc(F)c(Cl)c3)CC2)c1` gave an inhibition of -7.6%.
In the case of `O=C1C=C(NS(=O)(=O)c2ccccc2)C(=O)c2ccccc21`, the inhibition was 72% (active).
`COc1ccc(C(C(=O)NC2CCCCC2)N(C(=O)CCl)c2ccccc2Cl)cc1` (stereo not drawn) showed an inhibition of -13.3%.
With `CC1(C(=O)Nc2cccnc2)Cc2c(-c3ccccc3)ccnc2O1` (stereo not drawn) the inhibition was 14.4%.
`CCOC(=O)CSc1nnc(CNC(=O)Cc2ccccc2)n1-c1ccccc1OC` gave an inhibition of 1.5%.
With `COc1ccc(NC(=S)N2N=CCC2c2ccccc2)cc1` (stereo not drawn) the inhibition was 5.1%.
Compound `CCNC(=O)C1CCCN(C(=O)c2ccc(OC)cc2OC)CC1` (stereo not drawn) has an inhibition of -9.2%.
With `Cc1ccc(C)c(NC(CC(=O)c2ccccc2)C(=O)OCC(=O)c2cccs2)c1` (stereo not drawn) the inhibition was -4.5%.
`CC(C)=CC(=O)Nc1nnc(-c2ccc(F)cc2)s1` showed an inhibition of 0.2%.
Work on `CCN(CC(=O)NCc1cccs1)C(=O)/C=C/c1ccc(C)cc1` yielded an inhibition of -8.4%.
In the case of `O=C(CSc1nc(C2CC2)nc2ccccc12)Nc1cccc(O)c1`, the inhibition was 50.1% (active).
Work on `N#Cc1c(N)nc2c3c(sc(=N)c2c1N)NC(=O)CC3c1ccccc1Cl` (stereo not drawn) yielded an inhibition of -8.3%.
For `CC(C)CC1C(=O)N(Cc2cn(Cc3ccco3)nn2)CCS(=O)(=O)N1Cc1ccc(-c2ccc(Cl)c(Cl)c2)cc1` (stereo not drawn), the inhibition was 66.8% (active).
With `O=C(Nc1nc(-c2ccncc2)cs1)C1COc2ccccc2O1` (stereo not drawn) the inhibition was 53.8% (active).
For `OCCCNc1nccc(-c2cc(Nc3cccc(Cl)c3)ncn2)n1`, the inhibition was 84.5% (active).
`COc1ccc(-c2cc(C(=O)N(C)CC(=O)Nc3ccccc3Cl)c3ccccc3n2)cc1OC` gave an inhibition of 22.9%.
Work on `COc1ccccc1C(=O)Nc1cccc(C(=O)N2CCOCC2)c1` yielded an inhibition of -3.8%.
Compound `S=c1[nH]nc2c3c4c(sc3ncn12)CCCC4` has an inhibition of -4%.
`O=C(/C=C/Sc1ncn[nH]1)c1ccc(Cl)cc1` gave an inhibition of 42.7%.
`COc1cccc(Cn2cc(/C=N/NC(=O)c3cc(O)cc(O)c3)c3ccccc32)c1` gave an inhibition of 1.7%.
Work on `CC(=O)Nc1c2c(nn1-c1cccc(C)c1)CSC2` yielded an inhibition of 3.9%.
`O=C(COC(=O)Cn1cnc2ccccc2c1=O)NCC12CC3CC(CC(C3)C1)C2` showed an inhibition of -1.8%.
`CC(C)Cc1nn2c(=O)cc(O)nc2s1` showed an inhibition of -9.2%.
With `CCOC(=O)c1c(-c2ccccc2)oc2cc(Br)c(O)c(C=O)c12` the inhibition was 68.5% (active).
For `C=CCn1c(C2CC(=O)N(c3ccc(C)cc3)C2)nc2ccccc21` (stereo not drawn), the inhibition was -16.5%.
`Cc1nn2c(c1-c1ccccc1)N=C(c1ccco1)CC2c1ccccc1` (stereo not drawn) showed an inhibition of -5.8%.
`Cc1ccc(N(CCC(=O)O)S(=O)(=O)c2cccc(C(F)(F)F)c2)cc1` gave an inhibition of 11%.
`N#CCCC(C#N)(c1cccnc1)N1CCOCC1` (stereo not drawn) showed an inhibition of -15.6%.
For `CCC(=O)N1CCC(C)(C(=O)Nc2cc(OC)c(OC)c(OC)c2)C1` (stereo not drawn), the inhibition was 13.9%.
In the case of `CCc1ccc(N(CC)c2ncnc3nc[nH]c23)cc1`, the inhibition was 58.2% (active).
